Laboratory results as given in PubChem BioAssay (NCI).
About 79,000 compounds went through this panel and 15% of them were active in at least one assay; those are over-represented in the sample as a whole. Active and inactive are the calls of the source. No stated cut-off is given here; in the data, active means growth inhibition above about 70%; inactive means the rest.

Tests used:
[1] = NCI Yeast Anticancer Drug Screen. Data for the rad52 strain (AID 147);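 further: 0% = growth of vehicle-treated control cultures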; conditions: S. cerevisiae rad52 mutant growth inhibition, active compounds read high
Summary of the method: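 Yeast strain carrying a DNA damage repair alteration was exposed to test compounds. Growth inhibition was measured relative to vehicle-treated controls.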

[2] = NCI Yeast Anticancer Drug Screen. Data for the wt1 strain (AID 149);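 further: 0% = growth of vehicle-treated wt1 cultures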; conditions: S. cerevisiae wt1 strain (SPY 50644) growth inhibition, active compounds read high
Summary of the method: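 Measured: growth of wt1 yeast under compound versus vehicle treatment, reported as inhibition.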

[3] = NCI Yeast Anticancer Drug Screen. Data for the rad50EPP+ strain (AID 151);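 further: 0% = growth of vehicle-treated control cultures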; conditions: S. cerevisiae rad50 mutant strain, active compounds read high
Summary of the method: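 Yeast strain carrying rad50 alteration (rad50EPP+) exposed to compounds; growth inhibition measured relative to vehicle-treated controls.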

[4] = NCI Yeast Anticancer Drug Screen. Data for the mgt1 strain (AID 153); conditions: S. cerevisiae mgt1 mutant growth inhibition, active compounds read high
Summary of the method: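 Yeast mgt1 strain (DNA repair/cell-cycle alteration panel) exposed to compounds; growth inhibition measured relative to vehicle-treated controls.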

[5] = NCI Yeast Anticancer Drug Screen. Data for the rad50 strain (AID 155);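 further: 0% = growth of vehicle-only cultures of the same strain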; conditions: S. cerevisiae rad50 strain growth inhibition, active compounds read high
Summary of the method: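 Growth of the mutant yeast was measured after compound exposure and referenced to vehicle-treated cultures.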

[6] = NCI Yeast Anticancer Drug Screen. Data for the mec2-1 strain (AID 157); conditions: S. cerevisiae mec2-1 strain, active compounds read high
Summary of the method: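 mec2-1 yeast strain, carrying an alteration in DNA damage repair or cell cycle control, was exposed to compounds; growth inhibition was measured relative to vehicle-treated controls.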

[7] = NCI Yeast Anticancer Drug Screen. Data for the sgs1 mgt1 strain (AID 161);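 further: 0% = growth of cultures given vehicle only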; conditions: S. cerevisiae sgs1 mgt1 strain, active compounds read high
Summary of the method: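 This yeast growth screen uses a strain with defined DNA-repair lesions; compound-treated growth is compared with vehicle-treated growth.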

[8] = NCI Yeast Anticancer Drug Screen. Data for the CLN2oe strain (AID 163);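 further: 0% = growth of vehicle-only control cultures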; conditions: S. cerevisiae CLN2oe strain, active compounds read high
Summary of the method: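 Yeast cells carrying a defined cell-cycle control alteration were exposed to test compounds. Growth inhibition was scored against vehicle-treated control cultures.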

[9] = NCI Yeast Anticancer Drug Screen. Data for the cln2 rad14 strain (AID 165);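 further: 0% = growth equal to vehicle treated cultures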; conditions: S. cerevisiae cln2 rad14 strain, active compounds read high
Summary of the method: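 Yeast carrying cln2 and rad14 alterations (cell cycle control and DNA damage repair) were exposed to compounds. Growth inhibition was measured against vehicle-treated controls.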

[10] = NCI Yeast Anticancer Drug Screen. Data for the bub3 strain (AID 167); conditions: S. cerevisiae bub3 mutant strain, active compounds read high
Summary of the method: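 Whole-cell yeast assay. The mutant strain was incubated with compounds, and growth inhibition was determined by comparison with vehicle-treated cells.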

[11] = NCI Yeast Anticancer Drug Screen. Data for the wt2 strain (AID 169);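 further: 0% = growth of vehicle-treated yeast cultures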; conditions: S. cerevisiae wt2 strain growth inhibition, active compounds read high
Summary of the method: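 Yeast cells were exposed to test compounds, and growth inhibition was measured relative to vehicle-treated controls.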

[12] = NCI Yeast Anticancer Drug Screen. Data for the mlh1 strain (AID 171);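 further: 0% = growth of vehicle-treated control cultures of the same strain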; conditions: S. cerevisiae mlh1 strain growth inhibition, active compounds read high
Summary of the method: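 Yeast carrying a defined genetic alteration in DNA damage repair or cell cycle control were exposed to test compounds. Growth inhibition was measured relative to vehicle-treated controls.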

[13] = NCI Yeast Anticancer Drug Screen. Data for the sgs1 strain (AID 173);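 further: 0% = growth of vehicle-only control cultures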; conditions: S. cerevisiae sgs1 mutant, active compounds read high
Summary of the method: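 Yeast mutant strains carrying defined defects in DNA damage repair or cell cycle control were exposed to test compounds. Growth inhibition was scored against vehicle-treated controls.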

[14] = NCI Yeast Anticancer Drug Screen. Data for the mlh1 rad18 strain (AID 175); conditions: S. cerevisiae mlh1 rad18 strain growth inhibition, active compounds read high
Summary of the method: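 Growth inhibition of the yeast strain was measured after compound exposure and expressed relative to vehicle-treated controls. The strain carries defined defects in DNA damage repair.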

[15] = NCI Yeast Anticancer Drug Screen. Data for the rad18 strain (AID 177); conditions: S. cerevisiae rad18 mutant growth inhibition, active compounds read high
Summary of the method: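 Yeast carrying a defined DNA damage repair alteration were exposed to compounds. Growth inhibition was expressed relative to vehicle-treated controls.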

[16] = NCI Yeast Anticancer Drug Screen. Data for the rad14 strain (AID 159);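 further: 0% = growth of vehicle-treated control cultures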; conditions: S. cerevisiae rad14 strain growth inhibition, active compounds read high
Summary of the method: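 Here, inhibition of yeast growth was measured after compound exposure, using a strain with a genetic defect in DNA damage repair and vehicle-treated cultures as the reference.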

[17] = at 5.0 µM (retest, dose inferred, filed as 0.5)
[18] = at 50.0 µM (retest, dose inferred, filed as 5.0)

Measured: growth inhibition

OB(O)c1ccccc1C#Cc1ccccc1
active: [5]; at 50.0 µM 96.3% | [7]; at 50.0 µM 76.8% | [10]; at 50.0 µM 76.8% | [14]; at 50.0 µM 75.8%
inactive: [1]; at 1.2 µM 3% | [1]; at 3.7 µM 4% | [1]; at 11.0 µM 8% | [1]; at 33.0 µM 21% | [1]; at 100.0 µM 27% | [2]; at 1.2 µM -2% | [2]; at 3.7 µM -2% | [2]; at 11.0 µM 2% | [2]; at 33.0 µM 8% | [2]; at 100.0 µM 15% | [3]; at 1.2 µM -1% | [3]; at 3.7 µM 3% | [3]; at 11.0 µM 12% | [3]; at 33.0 µM 33% | [3]; at 100.0 µM 34% | [4]; at 1.2 µM 1% | [4]; at 3.7 µM 3% | [4]; at 11.0 µM 8% | [4]; at 33.0 µM 14% | [4]; at 100.0 µM 18% | [5]; at 1.2 µM 5% | [5]; at 3.7 µM 13% | [5]; [17] -14% | [5]; at 11.0 µM 20% | [5]; at 33.0 µM 29% | [5]; [18] 21% | [5]; at 100.0 µM 43% | [6]; at 1.2 µM -1% | [6]; at 3.7 µM 6% | [6]; [17] -5% | [6]; at 11.0 µM 12% | [6]; at 33.0 µM 21% | [6]; [18] 1% | [6]; at 50.0 µM 64.5% | [6]; at 100.0 µM 28% | [7]; [17] -16% | [7]; [18] 22% | [8]; at 1.2 µM 7% | [8]; at 3.7 µM 9% | [8]; at 11.0 µM 23% | [8]; at 33.0 µM 43% | [8]; at 100.0 µM 40% | [9]; [17] -12% | [9]; [18] 13% | [9]; at 50.0 µM 55.8% | [10]; at 1.2 µM 8% | [10]; at 3.7 µM 2% | [10]; [17] -20% | [10]; at 11.0 µM 21% | [10]; at 33.0 µM 34% | [10]; [18] 43% | [10]; at 100.0 µM 46% | [11]; at 1.2 µM -2% | [11]; at 3.7 µM -1% | [11]; at 11.0 µM 7% | [11]; at 33.0 µM 23% | [11]; at 100.0 µM 24% | [12]; at 1.2 µM -2% | [12]; at 3.7 µM 6% | [12]; at 11.0 µM 4% | [12]; at 33.0 µM 14% | [12]; at 100.0 µM 14% | [13]; at 1.2 µM -1% | [13]; at 3.7 µM -1% | [13]; at 11.0 µM 8% | [13]; at 33.0 µM 19% | [13]; at 100.0 µM 31% | [14]; [17] 13% | [14]; [18] 68% | [15]; at 1.2 µM 1% | [15]; at 3.7 µM 2% | [15]; at 11.0 µM 13% | [15]; at 33.0 µM 41% | [15]; at 100.0 µM 54%

CCN1CCC(O)(c2ccc(Oc3ccc(C)cc3)cc2)C(C(=O)c2ccc(Oc3ccc(C)cc3)cc2)C1 (stereo unspecified)
inactive: [1]; at 1.2 µM -28% | [1]; at 3.7 µM -32% | [2]; at 1.2 µM -44% | [2]; at 3.7 µM -31% | [3]; at 1.2 µM -17% | [3]; at 3.7 µM 15% | [4]; at 1.2 µM -7% | [4]; at 3.7 µM 6% | [5]; at 1.2 µM -21% | [5]; at 3.7 µM -20% | [5]; [17] 18% | [6]; at 1.2 µM -9% | [6]; at 3.7 µM -1% | [6]; [17] 2% | [16]; at 1.2 µM -38% | [16]; at 3.7 µM -9% | [7]; [17] 16% | [7]; [18] -2% | [9]; [17] 18% | [9]; [18] 10% | [10]; at 1.2 µM 0% | [10]; at 3.7 µM 23% | [10]; [17] 14% | [10]; [18] 15% | [11]; at 1.2 µM -7% | [11]; at 3.7 µM -19% | [12]; at 1.2 µM -7% | [12]; at 3.7 µM -2% | [13]; at 1.2 µM -18% | [13]; at 3.7 µM -22% | [14]; [17] 21% | [15]; at 1.2 µM -20% | [15]; at 3.7 µM 5%
active: [1]; at 11.0 µM 96% | [1]; at 33.0 µM 95% | [1]; at 100.0 µM 93% | [2]; at 11.0 µM 97% | [2]; at 33.0 µM 96% | [2]; at 100.0 µM 94% | [3]; at 11.0 µM 96% | [3]; at 33.0 µM 94% | [3]; at 100.0 µM 93% | [4]; at 11.0 µM 98% | [4]; at 33.0 µM 96% | [4]; at 100.0 µM 95% | [5]; at 11.0 µM 97% | [5]; at 33.0 µM 95% | [5]; [18] 96% | [5]; at 50.0 µM 85.6% | [5]; at 100.0 µM 94% | [6]; at 11.0 µM 98% | [6]; at 33.0 µM 97% | [6]; [18] 97% | [6]; at 50.0 µM 92% | [6]; at 100.0 µM 94% | [16]; at 11.0 µM 96% | [16]; at 33.0 µM 95% | [16]; at 100.0 µM 92% | [7]; at 50.0 µM 88.8% | [9]; at 50.0 µM 88.2% | [10]; at 11.0 µM 97% | [10]; at 33.0 µM 96% | [10]; at 50.0 µM 89% | [10]; at 100.0 µM 95% | [11]; at 11.0 µM 97% | [11]; at 33.0 µM 96% | [11]; at 100.0 µM 86% | [12]; at 11.0 µM 98% | [12]; at 33.0 µM 97% | [12]; at 100.0 µM 95% | [13]; at 11.0 µM 97% | [13]; at 33.0 µM 96% | [13]; at 100.0 µM 93% | [14]; [18] 95% | [14]; at 50.0 µM 91% | [15]; at 11.0 µM 97% | [15]; at 33.0 µM 96% | [15]; at 100.0 µM 93%
